Only a selection was taken, and the strongest signals are over-represented in it overall.
Columns and labels:
Assay in all cases: glycan array binding signal (z-score within array); higher = stronger binding
Conditions in all cases: glycan notation: IUPAC condensed, linker removed
Fuc(a1-2)Gal(b1-4)Glc6S = biological target: Fuc(a1-2)Gal(b1-4)Glc6S
Method in brief: (§1)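 Columns mapping to the same glycan were averaged after glycan names were converted to IUPAC-condensed notation. The data come from 3228 arrays in the Consortium for Functional Glycomics database, limited to those with an available protein sequence. Binding is reported as a within-array Z-score averaged across arrays of one protein sequence and across linkers.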

[1] = biological target: Fuc(a1-2)Gal(b1-4)GlcNAc(b1-3)Gal(b1-4)GlcNAc
Method in brief: as §1

[2] = biological target: Fuc(a1-2)Gal(b1-4)GlcNAc(b1-3)Gal(b1-4)GlcNAc(b1-2)Man(a1-3)[Fuc(a1-2)Gal(b1-4)GlcNAc(b1-3)Gal(b1-4)GlcNAc(b1-2)Man(a1-6)]Man(b1-4)GlcNAc(b1-4)GlcNAc
Method in brief: as §1

[3] = biological target: Fuc(a1-2)Gal(b1-4)GlcNAc(b1-3)Gal(b1-4)GlcNAc(b1-3)Gal(b1-4)GlcNAc
Method in brief: as §1

[4] = biological target: Fuc(a1-2)Gal(b1-4)GlcNAc(b1-3)GalNAc
Method in brief: as §1

[5] = biological target: Fuc(a1-2)Gal(b1-4)GlcNAc(b1-6)GalNAc
Method in brief: as §1

[6] = biological target: Fuc(a1-2)Gal(b1-4)[Fuc(a1-3)]GlcNAc(b1-2)Man(a1-3)[Fuc(a1-2)Gal(b1-4)[Fuc(a1-3)]GlcNAc(b1-2)Man(a1-6)]Man(b1-4)GlcNAc(b1-4)[Fuc(a1-6)]GlcNAc
Method in brief: as §1

[7] = biological target: Fuc(a1-2)Gal(b1-4)[Fuc(a1-3)]GlcNAc(b1-2)[Fuc(a1-2)Gal(b1-4)[Fuc(a1-3)]GlcNAc(b1-4)]Man(a1-3)[Fuc(a1-2)Gal(b1-4)[Fuc(a1-3)]GlcNAc(b1-2)Man(a1-6)]Man(b1-4)GlcNAc(b1-4)GlcNAc
Method in brief: as §1

[8] = biological target: Fuc(a1-2)Gal(b1-4)[Fuc(a1-3)]GlcNAc(b1-3)Gal(b1-4)[Fuc(a1-3)]GlcNAc
Method in brief: as §1

[9] = biological target: Fuc(a1-2)Gal(b1-4)[Fuc(a1-3)]GlcNAc(b1-3)Gal(b1-4)[Fuc(a1-3)]GlcNAc(b1-3)Gal(b1-4)[Fuc(a1-3)]GlcNAc
Method in brief: as §1

[10] = biological target: Fuc(a1-2)[Gal(a1-3)]Gal(b1-3)GalNAc(b1-3)Gal(a1-4)Gal(b1-4)Glc
Method in brief: as §1

[11] = biological target: Fuc(a1-2)[Gal(a1-3)]Gal(b1-3)GlcNAc(b1-2)Man(a1-3)[Fuc(a1-2)[Gal(a1-3)]Gal(b1-3)GlcNAc(b1-2)Man(a1-6)]Man(b1-4)GlcNAc(b1-4)[Fuc(a1-6)]GlcNAc
Method in brief: as §1

[12] = biological target: Fuc(a1-2)[Gal(a1-3)]Gal(b1-4)[Fuc(a1-3)]GlcNAc(b1-3)GalNAc
Method in brief: as §1

[13] = biological target: Fuc(a1-2)[GalNAc(a1-3)]Gal(b1-4)GlcNAc(b1-3)Gal(b1-4)GlcNAc(b1-3)Gal(b1-4)GlcNAc
Method in brief: as §1

[14] = biological target: Fuc(a1-2)[GalNAc(a1-4)]Gal(b1-4)GlcNAc
Method in brief: as §1

[15] = biological target: Fuc(a1-3)[Gal(b1-4)]GlcNAc(b1-3)Gal(b1-4)[Fuc(a1-3)]GlcNAc(b1-3)Gal(b1-4)[Fuc(a1-3)]GlcNAc
Method in brief: as §1

Gal(b1-3)GalNAc = biological target: Gal(b1-3)GalNAc
Method in brief: as §1

[16] = biological target: Gal(b1-3)GlcNAc(a1-3)Gal(b1-4)GlcNAc
Method in brief: as §1

[17] = biological target: Gal(b1-3)GlcNAc(b1-3)Gal(b1-4)[Fuc(a1-3)]GlcNAc
Method in brief: as §1

[18] = biological target: Gal(b1-3)GlcNAc(b1-3)GalNAc
Method in brief: as §1

[19] = biological target: Gal(b1-3)GlcNAc(b1-6)[Gal(b1-3)]GalNAc
Method in brief: as §1

[20] = biological target: Gal(b1-3)[Fuc(a1-4)]GlcNAc(b1-3)Gal(b1-3)[Fuc(a1-4)]GlcNAc
Method in brief: as §1

[21] = biological target: Gal(b1-3)[Fuc(a1-4)]GlcNAc(b1-3)Gal(b1-4)[Fuc(a1-3)]GlcNAc
Method in brief: as §1

[22] = biological target: Gal(b1-3)[Neu5Ac(a2-6)]GalNAc
Method in brief: as §1

[23] = biological target: Gal(b1-4)GalNAc(b1-3)[Fuc(a1-2)]Gal(b1-4)GlcNAc
Method in brief: as §1

Gal(b1-4)Glc = biological target: Gal(b1-4)Glc
Method in brief: as §1

Gal(b1-4)GlcNAc(b1-2)Man = biological target: Gal(b1-4)GlcNAc(b1-2)Man
Method in brief: as §1

[24] = biological target: Gal(b1-4)GlcNAc(b1-3)Gal(b1-4)GlcNAc(b1-3)[Gal(b1-4)GlcNAc(b1-3)Gal(b1-4)GlcNAc(b1-6)]GalNAc
Method in brief: as §1

[25] = biological target: Gal(b1-4)GlcNAc(b1-3)Gal(b1-4)[Fuc(a1-3)]GlcNAc(b1-3)Gal(b1-4)[Fuc(a1-3)]GlcNAc
Method in brief: as §1

Gal4S(b1-4)GlcNAc = biological target: Gal4S(b1-4)GlcNAc
Method in brief: as §1

Gal6S(b1-4)GlcNAc = biological target: Gal6S(b1-4)GlcNAc
Method in brief: as §1

GalNAc(b1-3)Gal = biological target: GalNAc(b1-3)Gal
Method in brief: as §1

GalNAc3S(b1-4)GlcNAc3S = biological target: GalNAc3S(b1-4)GlcNAc3S
Method in brief: as §1

[26] = biological target: GlcNAc(a1-4)Gal(b1-4)GlcNAc(b1-3)Gal(b1-4)Glc
Method in brief: as §1

[27] = biological target: GlcNAc(b1-3)Gal(b1-4)GlcNAc(b1-3)Gal(b1-4)GlcNAc
Method in brief: as §1

[28] = biological target: GlcNAc(b1-3)Gal(b1-4)GlcNAc(b1-3)Gal(b1-4)GlcNAc(b1-3)Gal(b1-4)GlcNAc(b1-2)Man(a1-3)[GlcNAc(b1-3)Gal(b1-4)GlcNAc(b1-3)Gal(b1-4)GlcNAc(b1-3)Gal(b1-4)GlcNAc(b1-2)Man(a1-6)]Man(b1-4)GlcNAc(b1-4)GlcNAc
Method in brief: as §1

[29] = biological target: GlcNAc(b1-3)Gal(b1-4)GlcNAc(b1-3)Gal(b1-4)GlcNAc(b1-3)Gal(b1-4)GlcNAc(b1-3)Gal(b1-4)GlcNAc(b1-2)Man(a1-3)[GlcNAc(b1-3)Gal(b1-4)GlcNAc(b1-3)Gal(b1-4)GlcNAc(b1-3)Gal(b1-4)GlcNAc(b1-3)Gal(b1-4)GlcNAc(b1-2)Man(a1-6)]Man(b1-4)GlcNAc(b1-4)[Fuc(a1-6)]GlcNAc
Method in brief: as §1

[30] = biological target: GlcNAc(b1-3)[GlcNAc(b1-6)]Gal(b1-4)GlcNAc
Method in brief: as §1

GlcNAc(b1-4)GlcNAc = biological target: GlcNAc(b1-4)GlcNAc
Method in brief: as §1

[31] = biological target: GlcNAc(b1-4)GlcNAc(b1-4)GlcNAc
Method in brief: as §1

GlcNAc(b1-6)GalNAc = biological target: GlcNAc(b1-6)GalNAc
Method in brief: as §1

Kdn(a2-3)Gal(b1-3)GlcNAc = biological target: Kdn(a2-3)Gal(b1-3)GlcNAc
Method in brief: as §1

[32] = biological target: Man(a1-2)Man(a1-3)[Man(a1-2)Man(a1-6)]Man(a1-6)[Man(a1-2)Man(a1-2)Man(a1-3)]Man
Method in brief: as §1

[33] = biological target: Man(a1-3)[Man(a1-6)]Man(a1-6)[Man(a1-2)Man(a1-3)]Man(b1-4)GlcNAc(b1-4)GlcNAc
Method in brief: as §1

[34] = biological target: Neu5Ac(a2-3)Gal(b1-3)[Fuc(a1-4)]GlcNAc
Method in brief: as §1

[35] = biological target: Neu5Ac(a2-3)Gal(b1-4)GlcNAc(b1-3)Gal(b1-3)GlcNAc
Method in brief: as §1

[36] = biological target: Neu5Ac(a2-3)Gal(b1-4)GlcNAc(b1-3)GalNAc
Method in brief: as §1

[37] = biological target: Neu5Ac(a2-3)Gal(b1-4)GlcNAc(b1-6)[Gal(b1-3)]GalNAc
Method in brief: as §1

[38] = biological target: Neu5Ac9Ac(a2-6)Gal(b1-4)GlcNAc
Method in brief: as §1

[39] = biological target: Neu5Gc(a2-3)Gal(b1-3)[Fuc(a1-4)]GlcNAc
Method in brief: as §1

Neu5Gc(a2-6)GalNAc = biological target: Neu5Gc(a2-6)GalNAc
Method in brief: as §1

[40] = biological target: Neu5Gc(a2-8)Neu5Gc(a2-6)Gal(b1-4)GlcNAc
Method in brief: as §1

B1: LecB PA7 (Pseudomonas aeruginosa) (protein)
chain: MATQGVFTLPANTRFGVTAFANSSATQTVKVLVNNETAATFTGQSTNNAVIGSQVLNSGGGGKVQIQVSVNGRSSDLVSAQVILANELNVALVGSEDSTDNDYNDAVVVINWPLG
With B1 the “glycan array binding signal (z-score)” value (Fuc(a1-2)Gal(b1-4)Glc6S) was 1.89, the “glycan array binding signal (z-score)” value [1] was 3.5 and the “glycan array binding signal (z-score)” value [2] was 10.1. For the same binder, the “glycan array binding signal (z-score)” value [3] was 3.71, the “glycan array binding signal (z-score)” value [4] was 0.923 and the “glycan array binding signal (z-score)” value [5] was 0.819. For the same binder, the “glycan array binding signal (z-score)” value [6] was 5.18, the “glycan array binding signal (z-score)” value [7] was -0.08 and the “glycan array binding signal (z-score)” value [8] was 4.93. For the same binder, the “glycan array binding signal (z-score)” value [9] was 4.08, the “glycan array binding signal (z-score)” value [10] was -0.43 and the “glycan array binding signal (z-score)” value [11] was 0.145. The “glycan array binding signal (z-score)” value [12] was 0.197, the “glycan array binding signal (z-score)” value [13] was -0.381 and the “glycan array binding signal (z-score)” value [14] was 1.57. For the same binder, the “glycan array binding signal (z-score)” value [15] was 3.54, the “glycan array binding signal (z-score)” value (Gal(b1-3)GalNAc) was -0.403 and the “glycan array binding signal (z-score)” value [16] was -0.51. The “glycan array binding signal (z-score)” value [17] was 1.8, the “glycan array binding signal (z-score)” value [18] was -0.499 and the “glycan array binding signal (z-score)” value [19] was -0.412. For the same binder, the “glycan array binding signal (z-score)” value [20] was 3.31, the “glycan array binding signal (z-score)” value [21] was 3.44 and the “glycan array binding signal (z-score)” value [22] was -0.511. For the same binder, the “glycan array binding signal (z-score)” value [23] was -0.478, the “glycan array binding signal (z-score)” value (Gal(b1-4)Glc) was -0.502 and the “glycan array binding signal (z-score)” value (Gal(b1-4)GlcNAc(b1-2)Man) was -0.495. For the same binder, the “glycan array binding signal (z-score)” value [24] was -0.495, the “glycan array binding signal (z-score)” value [25] was 2.05 and the “glycan array binding signal (z-score)” value (Gal4S(b1-4)GlcNAc) was -0.478. The “glycan array binding signal (z-score)” value (Gal6S(b1-4)GlcNAc) was -0.501, the “glycan array binding signal (z-score)” value (GalNAc(b1-3)Gal) was -0.493 and the “glycan array binding signal (z-score)” value (GalNAc3S(b1-4)GlcNAc3S) was -0.517. For the same binder, the “glycan array binding signal (z-score)” value [26] was -0.505, the “glycan array binding signal (z-score)” value [27] was -0.503 and the “glycan array binding signal (z-score)” value [28] was -0.467. For the same binder, the “glycan array binding signal (z-score)” value [29] was 0.402, the “glycan array binding signal (z-score)” value [30] was -0.516 and the “glycan array binding signal (z-score)” value (GlcNAc(b1-4)GlcNAc) was -0.486. For the same binder, the “glycan array binding signal (z-score)” value [31] was -0.497, the “glycan array binding signal (z-score)” value (GlcNAc(b1-6)GalNAc) was -0.504 and the “glycan array binding signal (z-score)” value (Kdn(a2-3)Gal(b1-3)GlcNAc) was -0.511. For the same binder, the “glycan array binding signal (z-score)” value [32] was 3.2, the “glycan array binding signal (z-score)” value [33] was 2.3 and the “glycan array binding signal (z-score)” value [34] was 3.31. The “glycan array binding signal (z-score)” value [35] was -0.505, the “glycan array binding signal (z-score)” value [36] was -0.466 and the “glycan array binding signal (z-score)” value [37] was -0.087. For the same binder, the “glycan array binding signal (z-score)” value [38] was -0.502, the “glycan array binding signal (z-score)” value [39] was 2.03 and the “glycan array binding signal (z-score)” value (Neu5Gc(a2-6)GalNAc) was -0.508. For the same binder, the “glycan array binding signal (z-score)” value [40] was -0.507.

From the supplement of paper PMC8728848
